# Assay results reported in PubChem BioAssay (NCI).
# About 83,000 compounds went through this panel and 20% of them were active in at least one assay; those are over-represented in the sample as a whole.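 Values shown are percent growth following 48 h exposure of cells in 96-well plates to a single concentration of compound; below 10 was considered active.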 A number with no mark means an inactive call. Active and inactive are the calls of the source.
# Tests used:
# Assay in all cases: NCI-60 one-dose screen, 48 h (100 = growth as untreated, 0 = no growth, -100 = all killed)
# Settings in all cases: 10 µM unless noted
# DU-145 prostate = tested on: DU-145 prostate
# K-562 leukemia = tested on: K-562 leukemia
# MALME-3M melanoma = tested on: MALME-3M melanoma
# MDA-MB-231 breast = tested on: MDA-MB-231 breast
# SF-268 CNS = tested on: SF-268 CNS
# SF-295 CNS = tested on: SF-295 CNS
# SF-539 CNS = tested on: SF-539 CNS
# M14 melanoma = tested on: M14 melanoma
# HCT-15 colon = tested on: HCT-15 colon
# HT29 colon = tested on: HT29 colon
# SNB-75 CNS = tested on: SNB-75 CNS
# SNB-19 CNS = tested on: SNB-19 CNS
# U251 CNS = tested on: U251 CNS
# PC-3 prostate = tested on: PC-3 prostate
# SK-MEL-5 melanoma = tested on: SK-MEL-5 melanoma
# UACC-62 melanoma = tested on: UACC-62 melanoma
# LOX IMVI melanoma = tested on: LOX IMVI melanoma
# SK-MEL-28 melanoma = tested on: SK-MEL-28 melanoma
Structure (SMILES),growth (DU-145 prostate),growth (K-562 leukemia),growth (MALME-3M melanoma),growth (MDA-MB-231 breast),growth (SF-268 CNS),growth (SF-295 CNS),growth (SF-539 CNS),growth (M14 melanoma),growth (HCT-15 colon),growth (HT29 colon),growth (SNB-75 CNS),growth (SNB-19 CNS),growth (U251 CNS),growth (PC-3 prostate),growth (SK-MEL-5 melanoma),growth (UACC-62 melanoma),growth (LOX IMVI melanoma),growth (SK-MEL-28 melanoma)
C[C@@H](C[C@H](CCO)c1cc(C(F)(F)F)cc(C(F)(F)F)c1)c1ccc2ccccc2c1,93.2%,33%,87.9%,93.6%,81.8%,77.8%,94.2%,79.7%,76.7%,71.2%,88.5%,107%,91.5%,83%,105%,90.4%,87.3%,86.7%
NC(=O)c1n[nH]n2c1nc(=O)c1c3c(sc12)CCCC3,110%,89.5%,109%,101%,105%,102%,102%,98%,107%,106%,102%,104%,97%,85.3%,-31.5% (active),103%,99.3%,120%
CCCCCCCC(=O)SCC/C=C/[C@@H]1CC(=O)NCc2cccc(n2)C2=N[C@@](C)(CS2)C(=O)N[C@@H](C(C)C)C(=O)O1,12.3%,11.1%,22.7%,10.2%,11.1%,-62.4% (active),20%,5.95% (active),2.94% (active),0.997% (active),31.3%,14.3%,-32.1% (active),11.5%,-93.9% (active),-64.1% (active),-94.3% (active),1.51% (active)
O=C(c1ccccc1)C(c1ccccc1)N1CCOCC1 (centres undefined),107%,96%,103%,105%,99.1%,94.9%,101%,99.8%,104%,99.1%,100%,100%,95.1%,92.7%,102%,105%,98.2%,105%
CC(=O)OC1Oc2ccccc2-c2oc(=O)c(-c3cc4ccc(N(C)C)cc4oc3=O)cc21 (centres undefined),19.1%,1.45% (active),4.74% (active),59.5%,73.1%,6.73% (active),69.4%,47.2%,46.2%,72.4%,71.1%,48.2%,48.3%,34.8%,18.8%,67.3%,43.2%,103%
CCOC(=O)C1=C(C)NC(=O)NC1c1cc(=O)oc2ccc(C)cc12 (centres undefined),104%,103%,99%,106%,101%,96.9%,102%,102%,104%,95.2%,97%,106%,102%,97.2%,98.2%,99%,97.5%,107%
O=C1CC(c2ccc(Cl)cc2)c2ncn(-c3cccc(Cl)c3)c2N1 (centres undefined),62.9%,23.8%,53.2%,48.3%,58.2%,47.6%,33%,21.6%,27.7%,28.8%,36.2%,50%,36.3%,67.7%,34.1%,33.9%,47.5%,54.8%
Cc1sc2c(c1C)c(=O)nc1c(-c3nc4ccccc4s3)n[nH]n12,106%,94%,97.1%,87.6%,96.1%,92.3%,96.5%,98.6%,100%,101%,95.3%,101%,98%,78.7%,96.7%,88.4%,93.3%,101%
